KCNQ2 enhance – potentiators of rat KCNQ2 potassium channel; Potassium voltage-gated channel subfamily KQT member 2 (Rattus norvegicus), O88943; CHO-K1 KCNQ2, FluxOR thallium flux fluorescence; stronger effect = higher value; B-score at 10 µM; 310,000 tested, 0.54% active;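 active = fluorescence ratio B-score at least 3 SD of library B-scores, with initial fluorescence B-score within 3 of them, cut at about 5.3 in these data; same plate scores as AID 2156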;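 also: B-score of peak minus minimum over baseline fluorescence ratio after K+ and Tl+ stimulus; positive B-score means potentiation of KCNQ2 with more thallium influx and brighter signal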
KCNQ2 block – rat KCNQ2 potassium channel inhibitors, primary screen, cell-based, CHO-K1, FluxOR thallium flux, B-score. Potassium voltage-gated channel subfamily KQT member 2 (Rattus norvegicus), O88943. AID 2156, 2009. B-score at 10 µM. 20 min; stronger effect = lower value. 310,000 tested, 1.1% active;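 active = fluorescence ratio B-score at most minus 3 library SDs, with starting brightness B-score within 2 library SDs, cut at about -5.5 in these data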
Kir21 conf inh – mouse Kir2.1 channel blockers, retest, confirmation, cell-based, FluxOR thallium flux, duplicate; AID 2032, 2009; shares compounds with KCNQ2 enhance; 2,300 tested, 41% active; Kir2.1-expressing cells, FluxOR thallium flux fluorescence; stronger effect = lower value; Tl flux remaining, % of negative control (stronger effect = lower value), % at 10 µM;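 active = Primary-screen hit whose thallium flux fell at least 3 control SD below untreated wells in both duplicates, with normal baseline fluorescence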;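 also: 0% = blank wells without stimulus and 100% = stimulated no-compound controls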
Target sequence (P35561 whole entry, looked up): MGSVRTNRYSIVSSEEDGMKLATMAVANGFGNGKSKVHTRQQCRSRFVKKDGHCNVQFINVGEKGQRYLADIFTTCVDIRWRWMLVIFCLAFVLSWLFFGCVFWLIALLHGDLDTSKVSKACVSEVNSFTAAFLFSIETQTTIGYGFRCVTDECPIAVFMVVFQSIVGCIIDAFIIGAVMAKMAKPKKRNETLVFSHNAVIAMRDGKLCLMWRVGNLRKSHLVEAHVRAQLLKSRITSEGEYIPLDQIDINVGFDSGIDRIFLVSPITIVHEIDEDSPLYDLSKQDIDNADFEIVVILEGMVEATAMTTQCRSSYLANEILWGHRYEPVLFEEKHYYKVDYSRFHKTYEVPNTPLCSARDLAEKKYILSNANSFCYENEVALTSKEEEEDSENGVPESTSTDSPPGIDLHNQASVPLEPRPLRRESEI
HEK293 Tl flux – alters thallium flux in parental HEK293 cells, Kir2.1 counter-screen | shares compounds with KCNQ2 enhance | FluxOR thallium flux fluorescence; 0% = unstimulated blank wells | FluxOR signal as % of negative control (100 = no effect), % at 10 µM | 2,300 tested, 19% active;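 active = dye signal at least 3 control SD above or below untreated wells in both duplicates, raw fluorescence within 3, either direction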;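 also: percent is based on the flux ratio of peak minus minimum fluorescence over baseline F0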
CHO-K1 ctr – nonspecific thallium flux increase in parental CHO-K1, confirmation, counter-screen for KCNQ2 potentiator project, cell-based, FluxOR thallium flux, duplicate; shares compounds with KCNQ2 enhance; parental CHO-K1 cells, FluxOR thallium flux fluorescence; zero = vehicle mean+3SD, 100% = vehicle-minus-blank window; activity increase over 3SD of controls, % at 10 µM; 1,200 tested, 43% active; AID 2282, 2010;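 active = signal rise of at least 3 SD above the untreated control mean, in both duplicate wells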;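 also: counter screen of KCNQ2 potentiator hits so any rise reflects channel-independent effects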
KCNQ1 pot spec – human KCNQ1 channel potentiation off-target, confirmation, selectivity assay for KCNQ2 potentiator project, cell-based, CHO, FluxOR thallium flux. shares compounds with KCNQ2 enhance. CHO KCNQ1 stable, FluxOR thallium flux fluorescence; beyond 3SD, as % of vehicle-control signal. activation over 3SD threshold, % at 10 µM. 1,200 tested, 28% active. AID 2283, 2010;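 active = fluorescence ratio rise of at least 3 SD of vehicle wells above their mean, in both replicate wells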;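 also: 0% = vehicle mean plus 3 SD and 100% = vehicle minus unstimulated blank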
KCNQ2 pot conf – rat KCNQ2 channel potentiators, confirmation, cell-based, CHO, FluxOR thallium flux, duplicate. shares compounds with KCNQ2 enhance. CHO-KCNQ2 cells, FluxOR thallium flux fluorescence. potentiation, less the hit threshold, % at 10 µM. 1,200 tested, 68% active;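 active = fluorescence ratio rising 3 SD or more over the vehicle control mean in both replicates, plus primary screen hit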;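 also: peak minus minimum thallium fluorescence divided by baseline after K/Tl stimulus; 0% = vehicle mean plus 3 SD and 100% = vehicle minus unstimulated blank difference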
Kir21 spec – mouse Kir2.1 channel activation off-target, confirmation, selectivity assay for KCNQ2 potentiator project, cell-based, HEK293, FluxOR thallium flux; AID 2345, 2010; shares compounds with KCNQ2 enhance; activity over 3SD threshold, % at 10 µM; 1,200 tested, 2% active; HEK293 Kir2.1, FluxOR thallium flux fluorescence;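 active = fluorescence ratio rise of at least 3 SD above the vehicle-control mean, seen in both replicates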;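 also: 0% = vehicle mean plus 3 SD and 100% = vehicle minus no-stimulus blank window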
KCNQ2 W236L pot – potentiators of retigabine-insensitive KCNQ2 W236L, mechanism study for KCNQ2 potentiator project, cell-based, rat KCNQ2 W236L, CHO, automated patch clamp | shares compounds with KCNQ2 enhance | automated patch clamp current | current increase over 3SD of negative controls (%), stronger effect = higher value, % at 25 µM | 940 tested, 10% active | AID 2558, 2010;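 active = current increase at least 3 SD of the untreated controls above them in both duplicate recordings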
* hit, by the source's call; i = inactive; . = no result shown. Compounds with a hit are over-represented: about 1.6% of the library has one in this group of screens.

SMILES	KCNQ2 enhance	KCNQ2 block	Kir21 conf inh	HEK293 Tl flux	others
Brc1ccccc1OCCNCc1ccccc1	.	i	.	.
Cc1nn(S(=O)(=O)c2ccc(F)cc2)c(C)c1S(=O)(=O)N1CCCCC1	1	i	.	.
O=C(OCC#CCSc1nnc(-c2ccccc2)o1)c1cccs1	.	i	.	.
CCOC(=O)c1csc(NC(=O)Nc2cccc(Cl)c2)n1	0.11	i	.	.
CN(Cc1ccccc1)CC(O)COc1ccc(CNCc2ccc(Cl)s2)cc1 (centres undefined)	.	i	24%*	i
Clc1ccc(OCCOCCN2CCc3ccccc3C2)c(Cl)c1	.	i	.	.
CCCCCCCCCn1c2c(c(=N)c3c1CCC3)CCC2	-6.1	-6.1*	10%*	i
COc1cccc(C(=O)NCCN2CCN(c3ccccc3)CC2)c1	.	i	.	.
O=C(NC1CCN(Cc2ccccc2)CC1)c1ccc(Cl)cc1Cl	.	i	76%*	i
O=C(NC(c1ccccc1)c1ccccc1)N1CCOCC1	.	i	.	.
c1ccc(CC2CCN(C(c3cccs3)c3nnnn3C3CCCC3)CC2)cc1 (centres undefined)	.	i	.	.
CCOc1cc(NC(=S)NCC2CCCO2)c(OCC)cc1NC(=O)c1ccccc1C (centres undefined)	0.54	i	.	.
C[C@@H](CN=[N+]=[N-])CN1CC[C@H](C(C)(C)C)CCC1=O	0.1	i	.	.
CCOC(=O)C1=C(C)N=c2s/c(=C/c3cccc(OCC(=O)O)c3)c(=O)n2C1c1ccc(F)cc1 (centres undefined)	0.96	i	.	.
Cc1ccc(C2(CCNCc3ccco3)CCOC(C(C)C)C2)cc1 (centres undefined)	.	i	.	.
N#Cc1ccc(CSc2nnc(Cc3cccs3)n2Cc2ccco2)cc1	.	i	53%*	i
COc1ccc(NC(=O)c2cccc(N3C(=O)C4C5C=CC(C5)C4C3=O)c2)cc1Cl (centres undefined)	0.37	i	.	.
CCCCCCC(O)(c1ccc(OC)cc1)C(CN1CCOCC1)c1ccccc1 (centres undefined)	6.4*	i	i	i	CHO-K1 ctr=-24;KCNQ1 pot spec=-9;KCNQ2 pot conf=6.2*;Kir21 spec=-45;KCNQ2 W236L pot=i
COc1ccccc1-n1c(-c2ccccc2)c[n+]2c1CCc1ccccc1-2	.	i	.	.
Cc1ccc(CSCCNC(=O)CSCc2ccc([N+](=O)[O-])cc2)cc1	.	i	.	.
COc1ccc(CCNC(=O)CCn2c(=O)c3cccn3c3ccc(F)cc32)c(OC)c1OC	0.03	i	.	.
O=C(c1ccccc1)N1CCC(CC2CC(c3cccc(Br)c3)=NO2)(C(=O)NCC2CCCCC2)CC1 (centres undefined)	.	i	.	.
COCCn1c(CN2CCN(C(c3ccccc3)c3ccccc3)CC2)nc2c1c(=O)n(C)c(=O)n2C	5.9*	i	i	i	CHO-K1 ctr=-3;KCNQ1 pot spec=-17;KCNQ2 pot conf=-17;Kir21 spec=-24
Cc1cc(C)c2nc(SC(C)C#N)cc(C)c2c1 (centres undefined)	5.6*	i	i	68%*	CHO-K1 ctr=75*;KCNQ1 pot spec=-9;KCNQ2 pot conf=-12;Kir21 spec=-44;KCNQ2 W236L pot=i
